Laboratory results from PubChem BioAssay (NCI).
About 79,000 compounds went through this panel and 15% of them were active in at least one assay; those are over-represented in the sample as a whole. Values without a mark were called inactive. The source made the active and inactive calls. Rule as the data show it: active = growth inhibition above about 70%; inactive = the rest.

Tests used:
[1] = NCI Yeast Anticancer Drug Screen. Data for the rad50 strain (AID 155);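 also: 0% = growth of vehicle-only cultures of the same strain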; settings: S. cerevisiae rad50 strain growth inhibition; at 50.0 µM; hits give high values
Method in brief: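 Growth of the mutant yeast was measured after compound exposure and referenced to vehicle-treated cultures.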

[2] = NCI Yeast Anticancer Drug Screen. Data for the mec2-1 strain (AID 157); settings: S. cerevisiae mec2-1 strain, at 50.0 µM, hits give high values
Method in brief: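 Yeast mec2-1 mutant treated with compound. Readout: growth inhibition vs vehicle controls.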

[3] = NCI Yeast Anticancer Drug Screen. Data for the sgs1 mgt1 strain (AID 161);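 also: 0% = growth of cultures given vehicle only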; settings: S. cerevisiae sgs1 mgt1 strain, at 50.0 µM, hits give high values
Method in brief: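 Inhibition of yeast growth, normalised to vehicle-treated controls, is reported for a strain bearing genetic alterations in DNA damage repair.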

[4] = NCI Yeast Anticancer Drug Screen. Data for the cln2 rad14 strain (AID 165);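 also: 0% = growth equal to vehicle treated cultures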; settings: S. cerevisiae cln2 rad14 strain, at 50.0 µM, hits give high values
Method in brief: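 cln2 rad14 yeast strain; compound exposure; growth inhibition read vs vehicle controls.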

[5] = NCI Yeast Anticancer Drug Screen. Data for the bub3 strain (AID 167); settings: S. cerevisiae bub3 mutant strain, at 50.0 µM, hits give high values
Method in brief: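 Whole-cell yeast assay. The mutant strain was incubated with compounds, and growth inhibition was determined by comparison with vehicle-treated cells.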

[6] = NCI Yeast Anticancer Drug Screen. Data for the mlh1 rad18 strain (AID 175); settings: S. cerevisiae mlh1 rad18 strain growth inhibition; at 50.0 µM; hits give high values
Method in brief: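 Yeast w/ defined DNA-repair lesions; compound exposure; growth vs vehicle controls → % inhibition.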

CCOC(=O)C1=C(O)c2ccccc2S(=O)(=O)N1C (tested in a mixture with another compound)
growth inhibition [1]: 4.05%
growth inhibition [2]: 20.3%
growth inhibition [3]: 14%
growth inhibition [4]: -18.9%
growth inhibition [5]: -25.6%
growth inhibition [6]: 0%

NC1=NN(c2ccccc2)C(=O)C1C(=O)CCC(=O)Nc1cccc(Cl)c1 (centres undefined)
growth inhibition [1]: 9.9%
growth inhibition [2]: -1.8%
growth inhibition [3]: -11.4%
growth inhibition [4]: 18.2%
growth inhibition [5]: 5.35%
growth inhibition [6]: 2.1%

CCOc1ccccc1NC(=O)C(=O)c1c(O)c2ccc(O)cc2oc1=O
growth inhibition [1]: 25.7%
growth inhibition [2]: 9.55%
growth inhibition [3]: 4.8%
growth inhibition [4]: 1.8%
growth inhibition [5]: -3.25%
growth inhibition [6]: -1.75%

CC(N)C(=O)NC(C(=O)O)C(C)C (centres undefined)
growth inhibition [1]: -2.4%
growth inhibition [2]: -2.55%
growth inhibition [3]: -16.1%
growth inhibition [4]: -14.7%
growth inhibition [5]: 0.3%
growth inhibition [6]: -23.4%

O=C(O)C(Cc1c[nH]c2ccccc12)N1C(=O)c2ccccc2C1=O (centres undefined)
growth inhibition [1]: 18.5%
growth inhibition [2]: 26.6%
growth inhibition [3]: -8.15%
growth inhibition [4]: -12.3%
growth inhibition [5]: -2.5%
growth inhibition [6]: 28.6%

CC(=O)/C(=C/N1CCNC1=S)C(=O)Nc1ccc([N+](=O)[O-])cc1
growth inhibition [1]: -0.1%
growth inhibition [2]: -4.5%
growth inhibition [3]: -28.1%
growth inhibition [4]: -33%
growth inhibition [5]: -12.9%
growth inhibition [6]: 5.6%

N#CCNC=O
growth inhibition [1]: -2.9%
growth inhibition [2]: 7.35%
growth inhibition [3]: -13.4%
growth inhibition [4]: -11.9%
growth inhibition [5]: 2.8%
growth inhibition [6]: -11.5%

Cc1nn(C)c(NC(=O)c2ccccc2O)c1SC#N
growth inhibition [1]: 43.3%
growth inhibition [2]: -5.35%
growth inhibition [3]: 16.7%
growth inhibition [4]: 28.2%
growth inhibition [5]: 35.2%
growth inhibition [6]: 10.4%

Cc1ccc(N2C(=O)/C(=C3\Sc4c(nc(C)n(C)c4=O)N3c3ccccc3)SC2=S)cc1
growth inhibition [1]: -20.9%
growth inhibition [2]: -31.4%
growth inhibition [3]: -7.3%
growth inhibition [4]: -58.5%
growth inhibition [5]: -32.5%
growth inhibition [6]: -26.8%

NC(=O)NC1=NCCC(=O)N1CCc1c[nH]c2ccccc12
growth inhibition [1]: 51.3%
growth inhibition [2]: 75.9% (active)
growth inhibition [3]: 84.2% (active)
growth inhibition [4]: 78.5% (active)
growth inhibition [5]: 77.7% (active)
growth inhibition [6]: 88% (active)

COC1c2ccccc2CC1(C)C (centres undefined)
growth inhibition [1]: 13.8%
growth inhibition [2]: 8.8%
growth inhibition [3]: 5.65%
growth inhibition [4]: -52.4%
growth inhibition [5]: 10.3%
growth inhibition [6]: 9.55%

Cc1c(C(=O)CC(=O)C(=O)Nc2c(C(C)C)cccc2C(C)C)[n+](=O)c2ccccc2n1[O-]
growth inhibition [1]: 35.6%
growth inhibition [2]: 39.5%
growth inhibition [3]: 22.2%
growth inhibition [4]: 40.5%
growth inhibition [5]: 29.8%
growth inhibition [6]: 36%

COC(=O)c1cc(OC)c2cccnc2c1Nc1ccccc1
growth inhibition [1]: -7.75%
growth inhibition [2]: 12.2%
growth inhibition [3]: 9.25%
growth inhibition [4]: 0.6%
growth inhibition [5]: 11.1%
growth inhibition [6]: -6.8%

CC(C)OC(=O)c1ccc(NCC2=CC(=O)C=CC2=O)cc1
growth inhibition [1]: 39.1%
growth inhibition [2]: 79.2% (active)
growth inhibition [3]: 63.5%
growth inhibition [4]: 57.1%
growth inhibition [5]: 46.1%
growth inhibition [6]: 88.2% (active)

COc1cc(Nc2cc(Cl)cc(Cl)c2)nc(N)n1
growth inhibition [1]: 76.4% (active)
growth inhibition [2]: 81% (active)
growth inhibition [3]: 6.5%
growth inhibition [4]: 7.9%
growth inhibition [5]: 9.35%
growth inhibition [6]: 89.6% (active)

O=C(O)c1cc(C2CC2)nc2ccc(Br)cc12
growth inhibition [1]: 13.6%
growth inhibition [2]: 1.7%
growth inhibition [3]: 2.2%
growth inhibition [4]: 6.55%
growth inhibition [5]: -5.6%
growth inhibition [6]: 19.8%

CC1=CCC(=O)[C@]2(C)C(CC(=O)O)[C@]3(C)C4=C(C)C(c5ccoc5)C[C@@H]4O[C@@H]3[C@H](O)[C@@H]12 (some centres undefined)
growth inhibition [1]: 26.5%
growth inhibition [2]: -9.6%
growth inhibition [3]: 9.65%
growth inhibition [4]: 41%
growth inhibition [5]: -1.2%
growth inhibition [6]: -67.8%

CC(=O)Oc1ccccc1C(OC(C)=O)OC(C)=O
growth inhibition [1]: 31.8%
growth inhibition [2]: 5.2%
growth inhibition [3]: 12.5%
growth inhibition [4]: -20.1%
growth inhibition [5]: 2.05%
growth inhibition [6]: 34.4%

CCNC(=S)NCCc1c[nH]c2ccccc12
growth inhibition [1]: -57%
growth inhibition [2]: -3.55%
growth inhibition [3]: -7.75%
growth inhibition [4]: -0.4%
growth inhibition [5]: 2.55%
growth inhibition [6]: -36.6%
